Compounds with a hit are over-represented: about 0.5% of the library has one in this group of screens.
AddAB inh – less growth of phage-infected E. coli with AddAB; E. coli expressing H. pylori AddAB, absorbance growth; inhibition, % at 11.9 µM; 330,000 tested, 0.29% active; AID 435030; in the data active means inhibition above about 12%;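 further: 0% = vehicle wells of infected cells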
E coli growth-1 – reduces bacterial viability in AddAB counter-screen; E. coli V3065 growth, OD600 absorbance, 18 h; inhibition, % at 11.9 µM; 330,000 tested, 0.27% active;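 active means inhibition above the campaign's mean inhibition across all tested compounds plus 3 SD, cut at about 9.9% in these data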;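 further: uninfected addAB+ strain grown without phage in ampicillin broth; 0% = DMSO wells and 100% = ciprofloxacin 0.95 µg/ml wells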
E coli growth-2 – E. coli growth inhibition. Escherichia coli growth, OD600, 23 h; stronger effect = lower value. OD600 absorbance (no concentration beside the values). 330,000 tested, 0.21% active. AID 1053175;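 active means OD600 absorbance below the run mean of sample wells minus 3.6 SD, in any replicate, cut at about 0.56 in these data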
phage Ecoli inh – E. coli growth loss with phage present | growth absorbance | inhibition, % at 11.9 µM | 360,000 tested, 0.26% active; in the data active means inhibition above about 11%
Tat export inh – inhibitors of E. coli Tat protein transport. E. coli MC4100 TorA-mCherry Tat export, fluorescence. inhibition, % at 10 µM. 340,000 tested, 0.036% active;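 active means mean replicate inhibition at least 50% and at least half of replicates individually reaching 50%; inconclusive means only one of the two criteria met; inactive means neither criterion met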;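 further: exported cargo escapes ClpAP degradation while cytoplasmic cargo is degraded and loses fluorescence; 0% = median of neutral control wells and 100% = median of NaSCN control wells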
AddAB confirm – confirmation screen: growth loss of phage-infected E. coli expressing H. pylori AddAB | 880 tested, 64% active | shares compounds with AddAB inh | E. coli V3065 expressing H. pylori AddAB, T4 phage, OD; T4 phage with gene 2 nonsense mutations | AID 488942 | inhibition, % at 11.9 µM;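 active means mean inhibition above a set limit taken from the earlier primary screen, cut at about 13% in these data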;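 further: higher means less bacterial growth since AddAB block lets phage replicate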
RecBCD counter – AddAB counter-screen: growth loss of RecBCD+ E. coli infected with mutant T4 phage | AID 488955 | E. coli V66 + mutant T4 phage, OD growth | 880 tested, 73% active | inhibition, % at 11.9 µM | shares compounds with AddAB inh;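 active means mean inhibition above the mean of solvent-only control wells plus 3 SD, cut at about 4% in these data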;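 further: optical density read after an 18 h incubation at 37 °C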
Bact viability – counter-screen for AddAB inhibitors: inhibitors of bacterial viability; shares compounds with AddAB inh; absorbance (AddAB counterscreen); inhibition, % at 11.9 µM; 880 tested, 35% active; AID 488956; in the data active means inhibition above about 25%
The depositor's hits bear a star; ? = inconclusive; nt = no result given.

SMILES	AddAB inh	E coli growth-1	E coli growth-2	phage Ecoli inh	Tat export inh	AddAB confirm	RecBCD counter	Bact viability
CCCc1cc(C(=O)Nc2cc(C)on2)no1	100*	96*	0.63	2	3	1	3	3
O=C(CC1CC=CCC(NC(=O)OCC2c3ccccc3-c3ccccc32)C(=O)OC(c2ccccc2)CNC1=O)NCCO (stereo not drawn)	nt	nt	0.71	nt	nt	nt	nt	nt
O=C(c1ccc([N+](=O)[O-])o1)N1CCOCC1	17*	11*	0.54	11	-13	64*	8.5*	16
Cc1ccc2c(c1)S/C(=C\c1cccc[n+]1C)N2CCO	-3	-3	0.65	3	7	nt	nt	nt
Cc1onc(-c2ccccc2)c1C(=O)O/N=C(\N)c1ccc([N+](=O)[O-])o1	16*	7	nt	-16	3	33*	3	6
CCCCC(=O)NNC(=S)NC(=O)c1ccc(C)cc1	-6	-4	0.61	1	-8	nt	nt	nt
CCc1nnc(NS(=O)(=O)c2ccc(N/C=C/C(=O)c3ccc(C)cc3)cc2)s1	17*	11*	nt	4	-7	0	1	1
O=C(Nc1ccc(F)c(Cl)c1)Nc1ccc(Cl)cn1	-1	-1	0.72	4	0	nt	nt	nt
CNS(=O)(=O)c1cccc(C(=O)OCC(=O)Nc2ccc(Cl)cc2F)c1	1	1	0.69	2	3	nt	nt	nt
O=C1NCC(c2ccccc2)N(CCc2cc(C(F)(F)F)cc(C(F)(F)F)c2)C1=O (stereo not drawn)	nt	nt	0.72	nt	nt	nt	nt	nt
COc1cc2c(cc1OC)CN(C(=S)Nc1ccccc1)CC2	0	2	0.72	-1	1	nt	nt	nt
Cc1cc(/C=N/NC(=O)c2ccccc2F)c(C)n1-c1ccccc1	131*	-1	nt	4	1	1	2	0
Cc1cc(C(=O)NN=C/C=C/c2ccccc2)c(C)o1	nt	nt	0.68	nt	nt	nt	nt	nt
CNc1nc(NCc2ccccc2)c2ccccc2n1	2	0	0.48*	4	-7	nt	nt	nt
Cc1ccc(N2C(=O)C3C(C2=O)C2c4ccccc4C=CN2C3C(=O)c2ccco2)cc1 (stereo not drawn)	nt	nt	0.72	nt	nt	nt	nt	nt
CCCC(=O)NC(c1ccc2c(c1)OCO2)c1cc(Cl)c2cccnc2c1O (stereo not drawn)	23*	24*	0.68	nt	-5	21*	22*	23
Nc1c(S(=O)(=O)c2cccc(Cl)c2)c2nc3ccccc3nc2n1/N=C/c1ccc(O)c(O)c1	15*	13*	nt	nt	nt	13*	13*	14
O=C(NCCNCCO)C1(C(F)(F)F)CC(=CCCO)CCCO1 (stereo not drawn)	nt	nt	0.7	nt	nt	nt	nt	nt
COc1cccc(Cn2nnc(C(=O)NCc3ccc(F)cc3)c2N)c1	21*	9	0.74	4	-4	1	0	-4
CCOC(=O)N/N=C\c1ccc([N+](=O)[O-])o1	31*	26*	nt	6	?	98*	13*	29*
O=S(=O)(Nc1cccc2ncccc12)c1cccs1	18*	4	0.68	nt	2	7	5.2*	0
NC(=O)c1ccsc1NC(=O)COC(=O)c1ccc([N+](=O)[O-])o1	97*	13*	0.62	9	8	97*	8.3*	19
Cc1ccc(-c2cc(C(=O)Nc3ccncc3)c3ccccc3n2)cc1	-1	1	0.71	3	2	nt	nt	nt
COC(=O)c1sc2ccccc2c1N	35*	21*	0.7	2	1	2	-1	-1
Cc1nc2ccc(N)cc2c(=O)n1Cc1ccc(Cl)cc1	2	-1	0.69	4	15	nt	nt	nt
SMILES	AddAB inh	E coli growth-1	E coli growth-2	phage Ecoli inh	Tat export inh	AddAB confirm	RecBCD counter	Bact viability
O=C(NC(CO)Cc1ccc([N+](=O)[O-])cc1)C(Cl)Cl (stereo not drawn)	81*	83*	0.061*	nt	12	88*	88*	88*
O=C(Nc1nnc(C(F)(F)F)s1)c1ccc(Br)s1	14*	9	0.62	4	-3	4	6.7*	1
NC(N)=NN=Cc1ccc(OCc2ccccc2)c(OCc2ccccc2)c1	nt	nt	0.069*	nt	nt	nt	nt	nt
COc1cc(CNC(=O)c2ccc3oc(C(C)C)nc3c2)cc(OC)c1	14*	9	0.61	11	-25	7	6.4*	4
CSc1nc(N)nc2c1ncn2CC(=O)Nc1ccc(C)c(C)c1	15*	12*	0.63	9	15	13*	11*	7
Cc1ccc(S(=O)(=O)N2CCC(C(=O)NNC(=O)c3ccccc3O)CC2)cc1C	14*	9	0.7	7	-8	12	9.4*	13
COc1ccccc1-[n+]1c(C)cc(/C=C2\Sc3ccccc3N2C)cc1C	23*	19*	0.36*	13*	-7	33*	18*	30*
Cc1cccc(NC(=O)NC(C)C(c2cccs2)N2CCOCC2)c1 (stereo not drawn)	100*	99*	0.73	4	-10	-1	2	3
C=CCn1c(=C(C#N)C(=O)c2ccccc2)sc(=Cc2ccc(C)o2)c1=O	nt	nt	0.71	nt	nt	nt	nt	nt
O=C(O)CSc1nnc(-c2ccccc2O)n1Cc1ccccc1	-4	0	0.71	2	12	nt	nt	nt
CCN1C(=NCCCOC(C)C)NC(CCc2ccccc2)C(C(=O)NCCCOC(C)C)C1C (stereo not drawn)	nt	nt	0.69	nt	nt	nt	nt	nt
O=C(NCCSc1c[nH]c2ccccc12)c1ccco1	81*	27*	0.71	2	-9	-1	2	1
CCCCC1CNCCN1CCc1cccc2ccccc12 (stereo not drawn)	nt	nt	0.63	nt	nt	nt	nt	nt
COc1ccc2cc(C(c3nnnn3C3CCCCC3)N3CCCCCC3)c3nnnn3c2c1 (stereo not drawn)	0	0	0.73	0	-6	nt	nt	nt
O=C(CN1CCCc2ccccc21)N/N=C/c1c(O)ccc2ccccc12	15*	11*	nt	8	-6	2	5.3*	0
O=C(N/N=C/C(Br)=C/c1ccccc1)c1ccncc1	11	3	nt	4	-8	nt	nt	nt
CCCCCCCCCCn1ccc(=N)cc1	14*	9	0.45*	8	-8	6	4.3*	6
COC(=O)C1=C(C)N(Cc2ccccc2)C(=NCCCCO)NC1CCc1ccccc1 (stereo not drawn)	nt	nt	0.64	nt	nt	nt	nt	nt
CCOc1ccc(NC(=S)N2CCn3c(nc4ccccc43)C2)cc1	21*	13*	nt	nt	nt	28*	19*	24

Compound activity as filed in PubChem BioAssay.
